Results taken from PubChem BioAssay AID624255 (Broad Institute, 2012).
About 4,600 (6%) of roughly 77,000 compounds were called active. About 1% were inconclusive and are not listed.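 Rule for the calls: active = mean inhibition above about 93%, with at least 55% of replicates each passing it (limit read from the data, passing the limit was not always enough); inconclusive = only one of those two conditions holds; inactive = neither condition holds.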 What follows is part of a selection rich in actives, with near analogues and random picks from the rest.

Assay: growth inhibition of T. cruzi in host fibroblasts – cell-based, beta-gal Tulahuen parasites, NIH3T3 host, luminescence, primary screen (AID 624255)
Conditions: T. cruzi beta-gal in NIH3T3, GalScreen luminescence, 90 h; at 8.34 µM; stronger effect = higher value

SMILES | inhibition
O=C(NCc1ccccn1)[C@@H]1[C@@H](CO)[C@@H]2Cn3c(ccc(/C=C/c4ccccc4)c3=O)[C@H]1N2CC1CC1 | 110% (active)
COc1ccc(C#Cc2ccc([C@@H]3[C@@H](CO)N4CCCCN(C(=O)c5ccncc5)C[C@@H]34)cc2)cc1 | 98.5% (active)
COc1ccc(C#Cc2cnc3c(c2)C(=O)N([C@H](C)CO)C[C@H](C)[C@@H](CN(C)C)O3)cc1 | 29.3% (inactive)
CN(C)C(=O)C[C@@H]1CC[C@H](NC(=O)NC2CCCC2)[C@H](CO)O1 | -49.3% (inactive)
C[C@@H]1CN([C@H](C)CO)C(=O)c2cc(NS(=O)(=O)c3cccs3)ccc2O[C@@H](C)CCCCO[C@@H]1CN(C)S(=O)(=O)c1ccc(Cl)cc1 | 109% (active)
C[C@@H]1CN([C@@H](C)CO)C(=O)c2cc(C#Cc3ccccc3)cnc2O[C@H]1CN(C)C(=O)c1ccccn1 | 108% (active)
Cn1cnc(CCNC(=O)C[C@H]2CC[C@@H]3[C@H](COC[C@@H](O)CN3C(=O)Nc3ccc(Cl)cc3)O2)c1 | 33% (inactive)
CCCC#Cc1cnc2c(c1)C(=O)N([C@H](C)CO)C[C@H](C)[C@H](CN(C)C(=O)c1cnccn1)O2 | -48.3% (inactive)
COc1ccc(NC(=O)Nc2ccc3c(c2)C(=O)N([C@H](C)CO)C[C@H](C)[C@@H](CN(C)C(=O)Nc2ccc(OC)cc2)OCCCC[C@H](C)O3)cc1 | -4.89% (inactive)
C[C@@H]1CN([C@H](C)CO)C(=O)c2cc(NC(=O)Nc3ccccc3)ccc2O[C@@H]1CN(C)Cc1ccc(Cl)c(Cl)c1 | -114% (inactive)
O=C(C[C@H]1CC[C@@H]2[C@H](COC[C@H](O)CN2S(=O)(=O)c2ccc(F)cc2)O1)NCCN1CCCCC1 | 7.58% (inactive)
COc1cccc(NC(=O)N(C)C[C@H]2OCc3ccccc3-c3ccccc3C(=O)N([C@H](C)CO)C[C@@H]2C)c1 | -8.4% (inactive)
C[C@@H]1CN([C@@H](C)CO)C(=O)c2cccc(NC(=O)c3nc4ccccc4s3)c2O[C@H]1CN(C)S(=O)(=O)c1cccs1 | 82.6% (inactive)
CCC(=O)Nc1ccc2c(c1)C(=O)N(C)[C@@H]1CC[C@@H](CC(=O)NCCc3ccccc3)O[C@H]1CO2 | 49.1% (inactive)
N#C[C@@H]1N[C@@H](CO)[C@@H]1c1ccc(C#Cc2ccccc2F)cc1 | 79.1% (inactive)
CC(=O)N1[C@H](CO)[C@H](c2ccc(-c3ccccc3)cc2)[C@H]1CNC(=O)C1CC1 | -0.382% (inactive)
C[C@@H]1CCCCO[C@@H](CN(C)C(=O)NC2CCCCC2)[C@@H](C)CN([C@@H](C)CO)C(=O)c2cc(NC(=O)C3CCCCC3)ccc2O1 | 69.2% (inactive)
N#Cc1cccc(-c2ccc([C@H]3[C@@H](CO)N4CCCCN(C(=O)Nc5ccccc5)C[C@H]34)cc2)c1 | 75.3% (inactive)
COc1cccc(-c2ccc3c(c2)[C@H]2[C@H](CCN2C(=O)c2ccc(F)cc2)[C@@H](CO)N3)c1 | 32.4% (inactive)
Cc1ccc(S(=O)(=O)Nc2ccc3c(c2)C(=O)N(C)[C@H]2CC[C@H](CC(=O)O)O[C@H]2CO3)cc1 | 22.9% (inactive)
N#C[C@H]1[C@H](c2ccc(C#Cc3ccc(F)cc3)cc2)[C@@H](CO)N1C(=O)C1CCCC1 | 92.9% (inactive)
C[C@H](O)C#Cc1ccc2c(c1)O[C@@H](CN(C)CC1CCCC1)[C@H](C)CN([C@@H](C)CO)S2(=O)=O | 13.4% (inactive)
COc1ccccc1-c1cn(CC[C@H]2CC[C@H](NC(=O)C3CCOCC3)[C@@H](CO)O2)nn1 | 7.67% (inactive)
C[C@H](O)C#Cc1ccc([C@@H]2[C@H]3CN(S(=O)(=O)c4ccccc4)CCCCN3[C@H]2CO)cc1 | 107% (active)
Cc1ccc(S(=O)(=O)Nc2ccc3c(c2)C(=O)N([C@@H](C)CO)C[C@@H](C)[C@H](CN(C)Cc2ccncc2)O3)cc1 | 5.91% (inactive)

SMILES | inhibition
C[C@H]1CN([C@@H](C)CO)S(=O)(=O)c2ccc(C3=CCCCC3)cc2O[C@@H]1CN(C)Cc1ccccc1 | 117% (active)
COc1ccc(NC(=O)N(C)C[C@@H]2Oc3c(NC(=O)NC4CCCCC4)cccc3C(=O)N([C@H](C)CO)C[C@H]2C)cc1 | 2.44% (inactive)
Cc1ccccc1S(=O)(=O)N1[C@H](C#N)[C@H](c2ccccc2)[C@H]1CO | -43.9% (inactive)
CO[C@H]1CN(C)C(=O)c2cc(NC(=O)Nc3c(C)noc3C)ccc2OC[C@@H](C)N(CCC(F)(F)F)C[C@H]1C | 6.32% (inactive)
CN1C(=O)c2cc(NC(=O)c3ccno3)ccc2OC[C@H]2O[C@@H](CC(=O)NCC(F)(F)F)CC[C@@H]21 | -16.1% (inactive)
CCC(=O)N1[C@@H]2c3ccc(-c4cccnc4)c(=O)n3C[C@H]1[C@H](CO)[C@H]2C(=O)N1CCc2ccccc2C1 | 29.4% (inactive)
CO[C@H]1CN(C)C(=O)c2ccc(NC(C)=O)cc2OC[C@H](C)N(C(=O)c2ccccc2)C[C@H]1C | -19.6% (inactive)
CO[C@@H]1CN(C)C(=O)c2cc(NC(=O)NC(C)C)ccc2OC[C@@H](C)N(CC2CC2)C[C@@H]1C | -28.4% (inactive)
N#C[C@@H]1[C@H](c2ccc(C#Cc3ccccc3F)cc2)[C@H](CO)N1C(=O)C1CCCCC1 | 83.3% (inactive)
CN(C)CC(=O)N1CCCCN2[C@@H](CO)[C@H](c3ccc(-c4cccnc4)cc3)[C@@H]2C1 | 73.9% (inactive)
C/C=C/c1ccc2c(c1)O[C@H](CN(C)Cc1ccccc1)[C@H](C)CN([C@@H](C)CO)S2(=O)=O | 62.6% (inactive)
C[C@H](CO)N1C[C@H](C)[C@H](CN(C)C(=O)Nc2ccc(C(F)(F)F)cc2)OCCCC[C@H](C)Oc2ccc(NC(=O)C3CCCCC3)cc2C1=O | 99.4% (active)
OC[C@@H]1[C@@H](c2ccc(C#CC3(O)CCCC3)cc2)[C@@H]2CN(Cc3cncnc3)CCCCN12 | 18.1% (inactive)
C[C@@H]1CCCCO[C@@H](CN(C)C(=O)Nc2ccc(C(F)(F)F)cc2)[C@H](C)CN([C@H](C)CO)C(=O)c2cc(NC(=O)C3CCCCC3)ccc2O1 | 82.6% (inactive)
CN1C[C@@H]2[C@H](c3ccccc31)[C@H](CO)N2C(=O)Nc1ccc(F)cc1 | 15.1% (inactive)
CCCNC(=O)C[C@@H]1CC[C@@H]2[C@H](COc3ccc(NC(=O)C4CCOCC4)cc3C(=O)N2C)O1 | 47.3% (inactive)
C/C=C/c1ccc([C@H]2[C@@H](CNC(=O)NC(C)C)N(C(=O)C3CCC3)[C@H]2CO)cc1 | 7.28% (inactive)
C[C@@H]1CN([C@@H](C)CO)S(=O)(=O)c2ccc(C#CCC3CCCC3)cc2O[C@@H]1CN(C)C | 2.02% (inactive)
C[C@@H]1CN([C@H](C)CO)C(=O)c2cc(Br)cnc2O[C@@H]1CN(C)C(=O)Nc1ccc(F)cc1 | -142% (inactive)
O=C(Nc1cccc(F)c1)N[C@@H]1CC[C@@H](CCn2cc(Cc3ccccc3)nn2)O[C@@H]1CO | 42.3% (inactive)
CC(C)NC(=O)Nc1ccc2c(c1)C(=O)N(C)[C@@H]1CC[C@H](CC(=O)NCC3CCCCC3)O[C@@H]1CO2 | -5.5% (inactive)
COc1ccc(C#Cc2ccc([C@H]3[C@@H](CO)N4CCCCN(C(=O)Nc5ccccc5)C[C@H]34)cc2)cc1 | 80.4% (inactive)
C[C@@H]1CN([C@@H](C)CO)S(=O)(=O)c2ccc(-c3cncnc3)cc2O[C@@H]1CN(C)C(=O)C1CC1 | 21.1% (inactive)
CN1C(=O)c2cc(NC(=O)c3cnccn3)ccc2OC[C@@H]2O[C@@H](CC(=O)N[C@H]3CCN(Cc4ccccc4)C3)CC[C@H]21 | 109% (active)
CC(C)C#Cc1ccc2c(c1)O[C@H](CN(C)Cc1ccccn1)[C@H](C)CN([C@H](C)CO)S2(=O)=O | 57.8% (inactive)

SMILES | inhibition
COc1ccccc1S(=O)(=O)N1CC[C@@H]2[C@H]1c1cc(-c3ccccc3)ccc1N[C@@H]2CO | 71.9% (inactive)
COc1ccccc1C#Cc1cnc2c(c1)C(=O)N([C@@H](C)CO)C[C@@H](C)[C@@H](CN(C)C(=O)CN(C)C)O2 | -91.1% (inactive)
COc1ccc(S(=O)(=O)Nc2ccc3c(c2)C(=O)N([C@H](C)CO)C[C@@H](C)[C@H](CN(C)Cc2ccccc2)O3)cc1 | 13.7% (inactive)
CO[C@@H]1CN(C)C(=O)c2cc(NC(=O)C3CC3)ccc2OC[C@@H](C)N(C(=O)NC(C)C)C[C@@H]1C | 72% (inactive)
C/C=C/c1ccc([C@@H]2[C@@H](CN(C)C(C)=O)N(C(=O)C3CC3)[C@H]2CO)cc1 | -20.4% (inactive)
C[C@@H]1CCCCO[C@@H](CN(C)Cc2ccc3c(c2)OCO3)[C@@H](C)CN([C@@H](C)CO)C(=O)c2cc(NC(=O)Nc3ccccc3)ccc2O1 | 99.9% (active)
O=C(C[C@@H]1C[C@@H]2c3cc(NC(=O)c4ccc5c(c4)OCO5)ccc3O[C@@H]2[C@@H](CO)O1)NCc1ccc(Cl)cc1 | 97.9% (active)
CC(=O)N1CCCCN2[C@H](CO)[C@H](c3ccc(-c4ccccc4)cc3)[C@@H]2C1 | 72.8% (inactive)
COc1ccc(-c2ccc([C@H]3[C@H]4CN(C(=O)c5ccc6c(c5)OCO6)CCCCN4[C@H]3CO)cc2)cc1 | 117% (active)
CC(C)NC(=O)N1C[C@H]2[C@@H](c3ccccc31)[C@H](CO)N2C(=O)c1ccccc1F | -21.6% (inactive)
CS(=O)(=O)Nc1ccc2c(c1)[C@H]1C[C@H](CC(=O)NCc3ccc(Oc4ccccc4)cc3)O[C@H](CO)[C@H]1O2 | 3.92% (inactive)
COc1cccc(S(=O)(=O)N[C@@H]2CC[C@@H](CCNC(=O)Cc3ccncc3)O[C@H]2CO)c1 | 80.6% (inactive)
C[C@H](CO)N1C[C@H](C)[C@@H](CN(C)S(=O)(=O)c2ccccc2F)Oc2ncc(C#Cc3ccccc3F)cc2C1=O | 112% (active)
COc1ccccc1-c1ccc2n(c1=O)C[C@H]1[C@H](CO)[C@@H](C(=O)N[C@@H](C)c3ccccc3)[C@@H]2N1C | 18.4% (inactive)
CO[C@@H]1CN(C)C(=O)c2ccc(NC(=O)Nc3ccccc3)cc2OC[C@@H](C)N(C(=O)CN(C)C)C[C@H]1C | -44.4% (inactive)
COCC(=O)N(C)C[C@H]1Oc2cc(C#CC3CCCC3)ccc2S(=O)(=O)N([C@H](C)CO)C[C@@H]1C | 22.9% (inactive)
CCCC(=O)Nc1ccc2c(c1)C(=O)N(C)C[C@@H](OC)[C@@H](C)CN(Cc1cncnc1)[C@@H](C)CO2 | -11% (inactive)
CN(C)C(=O)[C@H]1[C@H](CO)[C@H]2Cn3c(ccc(-c4ccc(F)cc4)c3=O)[C@H]2N1C(=O)c1ccccn1 | 32.7% (inactive)
COc1ccc(C#Cc2cnc3c(c2)C(=O)N([C@@H](C)CO)C[C@H](C)[C@@H](CN(C)C(C)=O)O3)cc1 | 110% (active)
COc1ccccc1C#Cc1ccc([C@@H]2[C@H](CO)N3CCCCN(C(=O)C4CCCC4)C[C@@H]23)cc1 | 109% (active)
C[C@H]1CN([C@@H](C)CO)C(=O)Cc2cc(NC(=O)Cc3cn(C)c4ccccc34)ccc2O[C@@H]1CN(C)Cc1ccc(C(F)(F)F)cc1 | 103% (active)
Cc1noc(C)c1S(=O)(=O)Nc1ccc2c(c1)C(=O)N([C@@H](C)CO)C[C@@H](C)[C@H](CN(C)C(=O)Nc1cccc3ccccc13)OCCCC[C@H](C)O2 | 72.3% (inactive)
Cc1ccccc1-c1ccc2c(c1)O[C@H](CN(C)C)[C@@H](C)CN([C@H](C)CO)S2(=O)=O | 30% (inactive)
